Measurements from PubChem BioAssay (NCATS).
Inconclusive results are not listed. The source made the active and inactive calls. Calls come from the whole dose curve; as a rule, active = well fitted curve in the direction sought with a large enough effect; inconclusive = small, poorly fitted or top-dose-only effect, or another doubt; inactive = no such curve, though single readings can be large; an effect the other way counts as inactive or inconclusive.

Experiments:
CRL-7250 = normal cell line; assay: Cytotoxic Profiling of Annotated Libraries Using Quantitative High-Throughput Screening (AID 1296008); conditions: Five cell lines viability, CellTiter-Glo ATP luminescence, 48-72 h; max response: hits give low values; note: nearly all actives have a fitted effect of over 60% in size; for max response: % is set by controls: 0 for no effect and ±100 for the full control effect
Outline: (§1)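 Compounds were pin-transferred onto cells and incubated 48 or 72 hr at 37 degree Celsius, 95% humidity. CellTiter-Glo was added, plates sat 10 min at room temperature, then ATP-coupled luminescence was imaged as the viability read-out.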

HEK293 = assay: as above; conditions: Five cell lines viability, CellTiter-Glo ATP luminescence, 48-72 h; max response: hits give low values
Outline: as §1

HaCat = assay: as above; conditions: Five cell lines viability, CellTiter-Glo ATP luminescence, 48-72 h; max response: hits give low values
Outline: as §1

KB-3-1 = assay: as above; conditions: Five cell lines viability, CellTiter-Glo ATP luminescence, 48-72 h; max response: hits give low values
Outline: as §1

NIH3T3 = assay: as above; conditions: Five cell lines viability, CellTiter-Glo ATP luminescence, 48-72 h; max response: hits give low values
Outline: as §1

HEK293T = assay: qHTS assay to identify novel small-molecules to repurpose for Merkel cell carcinoma treatment (AID 1296009); conditions: MCC and control cell lines, CellTiter-Glo viability, 72 h; series mostly up to 44.8 µM; note: nearly all actives have a fitted effect of over 60% in size
Outline: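 Luminescence from CellTiter-Glo, read 10 min after addition at room temperature, reported viability following a 72 hr, 37 degree celsius treatment with NPC or MIPE compounds in titration; values normalized to plate controls.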

C33A = assay: Primary qHTS to identify gynecologic anti-cancer compounds using libraries of approved drugs and bioactive compounds (AID 1345084); conditions: Gynecologic cancer cell panel viability, ATPlite luminescence, 48 h; series mostly up to 57.5 µM; note: % is set by controls: 0 for no effect and ±100 for the full control effect; nearly all actives have a fitted effect of over 55% in size
Outline: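 Cytotoxicity screen measuring ATP content by luciferase luminescence. Each compound is applied at five concentrations for 48 h at 37 C with 5% CO2.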

COC(=O)C1=CO[C@@H](O[C@@H]2O[C@H](CO)[C@@H](O)[C@H](O)[C@H]2O)[C@@H]2[C@@](C)(O)[C@@H](O)C[C@]12O
inactive: max response (CRL-7250) -11.5% | outcome (HEK293) | max response (HaCat) 3.45% | max response (KB-3-1) 1.93% | max response (NIH3T3) -0.0114% | Potency (HEK293T) | Potency (C33A)

C[C@@H]1CCC2C(C)(C)[C@H](O)CC[C@]2(C)[C@@]12Cc1c(O)cc3c(c1O2)CN(CCO)C3=O (some centres not stated)
inactive: max response (CRL-7250) -2.75% | outcome (HEK293) | max response (HaCat) 4.59% | max response (KB-3-1) 3.58% | max response (NIH3T3) 1.6% | Potency (HEK293T) | Potency (C33A)

CNC(=O)[C@H]1O[C@@H](n2cnc3c(NCc4ccc(N)c(I)c4)ncnc32)[C@H](O)[C@@H]1O
inactive: max response (CRL-7250) -3.43% | outcome (HEK293) | max response (HaCat) -7.91% | outcome (KB-3-1) | max response (NIH3T3) -0.967% | outcome (HEK293T) inactive [at 9.27 µM] | activity change, negative = cytotoxicity (C33A) 17.6% [at 11.6 µM]

CC1OC(OC2C(CO)OC(OCC3OC(OC(=O)C45CCC(C)(C)CC4C4=CCC6C7(C)CCC(OC8OC(C(=O)O)C(O)C(OC9OC(CO)C(O)C(O)C9O)C8O)C(C)(C)C7CCC6(C)C4(C)CC5)C(O)C(O)C3O)C(O)C2O)C(O)C(O)C1O (configuration not stated)
inactive: outcome (CRL-7250) | outcome (HEK293) | max response (HaCat) -1.82% | outcome (KB-3-1) | max response (NIH3T3) 3.49% | outcome (HEK293T) inactive [at 9.27 µM] | activity change, negative = cytotoxicity (C33A) 4.48% [at 6.55 µM]

COc1cc(C2Oc3c(O)cc(CCCO)cc3C2CO)ccc1O[C@H]1O[C@H](C)[C@@H](O)[C@H](O)[C@@H]1O (some centres not stated)
inactive: max response (CRL-7250) 0.29% | outcome (HEK293) | max response (HaCat) 3.18% | outcome (KB-3-1) | max response (NIH3T3) -0.439% | Potency (HEK293T) | Potency (C33A)

CC(O)(CC(=O)O)CC(=O)O[C@@H]1[C@@H](O)[C@H](OCCc2ccccc2)O[C@H](CO)[C@H]1O (some centres not stated)
inactive: max response (CRL-7250) -0.691% | outcome (HEK293) | max response (HaCat) -14.4% | max response (KB-3-1) 7.92% | max response (NIH3T3) 1.93% | Potency (HEK293T) | Potency (C33A)

COC1CC(=O)CCC(C)OC(=O)CC1O (configuration not stated)
inactive: max response (CRL-7250) -4.48% | outcome (HEK293) | max response (HaCat) 1.84% | outcome (KB-3-1) | max response (NIH3T3) 4.21% | Potency (HEK293T) | Potency (C33A)

CC1=C(CC(=O)O)c2cc(F)ccc2C1=Cc1ccc(S(C)(=O)=O)cc1
inactive: outcome (CRL-7250) | outcome (HEK293) | max response (HaCat) -6.44% | outcome (KB-3-1) | max response (NIH3T3) 4% | Potency (HEK293T) | Potency (C33A)

C=C1C(O[C@@H]2O[C@H](CO)[C@@H](O)[C@H](O)[C@@H]2O)CC2C(C)(C)C(O)CCC2(C)C1CC/C(C)=C\CO (some centres not stated)
inactive: max response (CRL-7250) -10.8% | outcome (HEK293) | max response (HaCat) -5.23% | outcome (KB-3-1) | max response (NIH3T3) -3.89% | Potency (HEK293T) | Potency (C33A)

COc1ccccc1CC(C(=O)O)N(C)C(=O)c1ccccc1 (configuration not stated)
inactive: max response (CRL-7250) 0.437% | outcome (HEK293) | max response (HaCat) 1.79% | max response (KB-3-1) 2.61% | max response (NIH3T3) -9.18% | Potency (HEK293T) | Potency (C33A)

C[C@@H]1O[C@@H](O[C@H]2[C@H](O)[C@@H](O)[C@H](OC[C@H]3O[C@@H](OC(=O)[C@]45CCC(C)(C)C[C@H]4C4=CCC6[C@@]7(C)C[C@H](O)[C@H](O[C@@H]8O[C@H](CO)[C@@H](O)[C@H](O)[C@H]8O)[C@@](C)(C(=O)O)C7CC[C@@]6(C)[C@]4(C)CC5)[C@H](O[C@@H]4O[C@H](CO)[C@@H](O)[C@H](O)[C@H]4O)[C@@H](O)[C@@H]3O)O[C@@H]2CO)[C@H](O)[C@H](O)[C@H]1O (some centres not stated)
inactive: max response (CRL-7250) 2.51% | outcome (HEK293) | max response (HaCat) 4.68% | max response (KB-3-1) 7.15% | max response (NIH3T3) 3.41% | outcome (HEK293T) inactive [at 9.27 µM] | activity change, negative = cytotoxicity (C33A) 4.28% [at 6.55 µM]

COC1=CC(=O)O[C@@H](CCc2ccccc2)[C@@H]1O
inactive: max response (CRL-7250) -14.6% | outcome (HEK293) | max response (HaCat) -13% | max response (KB-3-1) 5.84% | max response (NIH3T3) 3.13% | Potency (HEK293T) | Potency (C33A)

C/C(=C/CCC(CO)C1CCC2(C)C3CCC4C(C)(C)C(OC5OC(CO)C(O)C(O)C5O)CC(O)C45CC35CCC12C)COC1OC(CO)C(O)C(O)C1O (configuration not stated)
inactive: outcome (CRL-7250) | outcome (HEK293) | max response (HaCat) -8.45% | max response (KB-3-1) -1.63% | max response (NIH3T3) 0.608% | Potency (HEK293T) | Potency (C33A)

COC(=O)c1cc(CN2CCN(C(=N)N)CC2)cc(C(=O)N2CCN(C(=O)c3ccc(C(=N)N)cc3)CC2)c1
inactive: outcome (CRL-7250) | outcome (HEK293) | max response (HaCat) 1.52% | max response (KB-3-1) 2.44% | outcome (NIH3T3) | Potency (HEK293T) | Potency (C33A)

CC(=O)c1c(C)cc(O[C@@H]2O[C@H](CO)[C@@H](O)[C@H](O)[C@H]2O)cc1O
inactive: outcome (CRL-7250) | outcome (HEK293) | max response (HaCat) 3.2% | max response (KB-3-1) -6.9% | max response (NIH3T3) 0.376% | Potency (HEK293T) | Potency (C33A)

CN1C(=O)c2ccccc2-n2c(nc3ccccc3c2=O)/C1=C/c1ccccc1
inactive: outcome (CRL-7250) | outcome (HEK293) | max response (HaCat) -6.39% | outcome (KB-3-1) | max response (NIH3T3) 3.9% | Potency (HEK293T) | Potency (C33A)
